From PubChem BioAssay
MLL AF4-AF9 inh = MLL-AF4/AF9 protein interaction inhibition; 0.47% of 350,000 active; inhibition, % at 10 µM; AID 651704; AlphaScreen, biotin-AF4 peptide binding to FLAG-AF9;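 active means every replicate reaching a set inhibition limit, whatever the replicate mean, cut at about 25% in these data; inconclusive means mean inhibition reaches that limit but some replicates miss it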;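 further: 0% = plate neutral control median and 100% = total signal loss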
RAD54 branch = blocks human RAD54 Holliday junction branch migration. inhibition, % at 10.4 µM. Q92698. FAM/BHQ fluorescence. 0.14% of 360,000 active;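 active means mean normalized replicate activity at least 40 and at least half of replicates scoring 40 or more; inconclusive means only one of the two criteria met; inactive means mean below 40 and under half of replicates reaching 40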;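 further: 0% = median of neutral control wells and 100% = median of positive control wells; inhibitors cause a drop in the FAM fluorescence signal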
Target sequence (Q92698 whole entry, looked up): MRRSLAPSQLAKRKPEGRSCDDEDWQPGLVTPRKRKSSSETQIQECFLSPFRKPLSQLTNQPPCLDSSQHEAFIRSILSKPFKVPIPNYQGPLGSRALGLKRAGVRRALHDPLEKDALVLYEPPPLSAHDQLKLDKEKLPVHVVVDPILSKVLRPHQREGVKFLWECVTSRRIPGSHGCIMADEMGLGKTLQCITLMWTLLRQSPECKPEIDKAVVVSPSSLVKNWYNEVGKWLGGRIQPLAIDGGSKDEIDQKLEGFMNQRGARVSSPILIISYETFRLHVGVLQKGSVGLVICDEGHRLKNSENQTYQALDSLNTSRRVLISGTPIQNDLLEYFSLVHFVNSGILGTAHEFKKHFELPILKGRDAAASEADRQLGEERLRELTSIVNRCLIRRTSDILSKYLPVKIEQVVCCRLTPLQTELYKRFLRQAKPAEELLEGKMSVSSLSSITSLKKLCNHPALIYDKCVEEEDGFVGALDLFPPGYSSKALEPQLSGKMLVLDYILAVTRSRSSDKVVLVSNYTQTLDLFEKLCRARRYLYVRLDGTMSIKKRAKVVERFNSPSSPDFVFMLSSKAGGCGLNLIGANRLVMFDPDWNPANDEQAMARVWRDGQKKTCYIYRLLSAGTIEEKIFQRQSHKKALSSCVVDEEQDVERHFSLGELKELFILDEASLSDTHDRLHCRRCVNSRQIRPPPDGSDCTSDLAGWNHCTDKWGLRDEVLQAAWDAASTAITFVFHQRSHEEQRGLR
dFosB act = activators of mouse delta FosB homodimer | P13346 | purified delta FosB, TAMRA-CDK5 oligo fluorescence polarization; percent of positive-control signal above neutral wells | activation, % at 25 µM | 0.99% of 340,000 active | AID 493131;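 active means mean activation above about 17%, with every replicate also reaching it, limit read from the data, passing the limit was not always enough; inconclusive means only one of the two conditions met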
RAD52 anneal inh = blocks human RAD52 DNA annealing | P43351 | recombinant RAD52 DNA annealing, FRET fluorescence | inhibition, % at 18.7 µM | 0.46% of 360,000 active | AID 651710;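 active means every replicate showing at least 50% inhibition; inconclusive means mean inhibition at least 50% but not in every replicate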
DENV2 CPE rescue = DENV2-induced cell death inhibition | DENV2-infected cells, cytopathic effect rescue, plate reader | CPE inhibition, % at 9.99 µM | 1.7% of 350,000 active; in the data active means CPE inhibition above about 20%, passing the limit was not always enough; inconclusive means no clear call, values can overlap the other calls; tested in BHK-21 cells;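 further: 0% = median of neutral control wells and 100% = median of positive control wells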
GSIS activator = GLuc luminescence reporter in INS-1E cells, primary screen for activators of glucose-dependent secretion of insulin. INS-1E GLuc reporter insulin secretion, 2-3 h. activation, % at 16.6 µM. 0.61% of 370,000 active;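 active means lowest replicate activation of at least 40%, so every replicate reaches that level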;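 further: 0% = median of neutral control wells and 100% = median of IBMX positive control wells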
Numbers without * were called inactive; ? = inconclusive; / = no result shown; ! = a repeat was not active. The list is not random: actives were taken first. Their share in the collection is about 3.1%.

SMILES	MLL AF4-AF9 inh	RAD54 branch	dFosB act	RAD52 anneal inh	DENV2 CPE rescue	GSIS activator
O=C(Cc1ccccc1)N1CC(=O)N2[C@H](CO)[C@@H](c3ccc(-c4cccc(F)c4)cc3)[C@@H]2C1	-1	/	/	-34	16	8
COc1ccc2c3c(n(C)c2c1)[C@H](CO)N(C(=O)C1CC1)CC31CN(Cc2cccc(F)c2)C1	22	/	/	16	7	-1
COCC(=O)Nc1ccc2c(c1)C(=O)N(C)C[C@H](OC)[C@H](C)CN(C(C)=O)[C@@H](C)CO2	-1	-9	/	-7	/	17
Cn1cnc(S(=O)(=O)N[C@H]2C=C[C@@H](CC(=O)NCC3CC3)O[C@H]2CO)c1	-2	-2	/	-4	8	1
Cc1ccc(-n2nc3c(c2NC(=O)c2ccco2)CS(=O)C3)c(C)c1 (stereo not drawn)	-2	12	-3	-3	55*	8
CC(C)c1cn(CC[C@@H]2CC[C@H](NS(=O)(=O)c3ccccc3)[C@H](CO)O2)nn1	-2	3	/	-1	-1	10
CCC(=O)N1CC2(CN(Cc3ccc(Cl)cc3)C2)c2c(n(C)c3cc(OC)ccc23)[C@@H]1CO	38*	/	/	-1	-8	-5
C[C@@H]1CCCCO[C@@H](CN(C)CC2CC2)[C@@H](C)CN([C@H](C)CO)C(=O)c2cc(NS(=O)(=O)c3cccs3)ccc2O1	/	-16	/	/	?	12
COc1ccc(Cn2c(=O)[nH]c3cc(C(=O)NCc4ccc5c(c4)OCO5)ccc3c2=O)cc1	/	-4	-4	/	/	/
COc1ccc2c3c([nH]c2c1)[C@H](CO)N(C(C)=O)CC31CCN(Cc2cc(-c3ccccc3)on2)CC1	30*	/	/	14	?	-21
CCCC(=O)Nc1ccc2c(c1)C(=O)N(C)C[C@H](OC)[C@@H](C)CN(C(=O)C1CCCC1)[C@@H](C)CO2	-2	1	/	13	-3	-4
C[C@H](CO)N1C[C@H](C)[C@@H](CN(C)CC2CCCCC2)Oc2ccc(NC(=O)Nc3ccc(F)cc3)cc2C1=O	4	-6	/	18	27*	12
CC(=O)NCCc1nc2ccccc2n1CCOc1ccccc1	-1	-6	-1	-5	7	21
Cn1cccc1CN1CCC[C@]2(N[C@H](c3ccccc3)[C@@H]3C(=O)N(Cc4ccccc4)C(=O)[C@@H]32)C1=O	8	0	/	-31	41*	-6
Cc1noc(C)c1NC(=O)N(C)C[C@@H]1OCCCC[C@H](C)Oc2ccc(NC(=O)Nc3ccc(C(F)(F)F)cc3)cc2C(=O)N([C@@H](C)CO)C[C@@H]1C	5	23	/	24	30*	6
COCCN(C(=S)Nc1cc(C)cc(C)c1)C(C)c1cccs1 (stereo not drawn)	-33	/	-4	-9	-4	4
COc1ccc(NC(=O)Nc2ccc3c(c2)C(=O)N([C@H](C)CO)C[C@@H](C)[C@@H](CN(C)Cc2ccc(Cl)c(Cl)c2)OCCCC[C@H](C)O3)cc1	2	0	/	18	8	-3
COc1ccc2c3c([nH]c2c1)[C@@H](CO)N(Cc1nccs1)CC31CN(C(=O)C2CCCC2)C1	-1	/	/	-37	29*	-7
CCOc1cc(/C=N/NC(=O)CSc2cccc3cccnc23)ccc1O	1	/	-15	-4	18	66*
COc1ccc(-c2ccccc2[C@H]2[C@@H](C#N)N(C(=O)NC3CCCC3)[C@H]2CO)cc1	0	/	/	-12	?	-24
Cc1cccc(-c2ccc(C3[C@@H]4CN(Cc5ccccc5)C[C@H]3N4)cc2)c1 (stereo partly drawn)	8	/	/	50*	2	14
CN(C)C(=O)c1ccc(-c2ccc([C@@H]3[C@@H](C#N)N(C(=O)C4CCCC4)[C@H]3CO)cc2)cc1	-1	8	/	1	-2	3
COc1cccc(-c2sc3ccccc3c2-c2ccc(OCCN3CCCC3)cc2)c1	?	3	6	-99	10	-4
CCO[C@H]1OC(C(=O)Nc2ccccc2)=C[C@@H](c2coc3ccccc3c2=O)[C@@H]1CCCO	0	7	-15	-5	23*!	-39
Cc1nc2c(sc(=S)n2Cc2ccco2)c(=O)n1CC(=O)Nc1ccccc1Cl	-1	0	56*	-13	-9	0
SMILES	MLL AF4-AF9 inh	RAD54 branch	dFosB act	RAD52 anneal inh	DENV2 CPE rescue	GSIS activator
COCCSc1nc(N)c(NC(=O)c2ccc(OC)cc2)c(=O)[nH]1	-2	/	-4	-16	4	6
C[C@H](CO)N1C[C@H](C)[C@H](CN(C)C(=O)c2ccccn2)Oc2ncc(Br)cc2C1=O	-2	-1	/	-8	73*!	2
CCC(C)C(NC(=O)c1ccccc1NC(=O)c1ccco1)C(=O)NNC(=O)c1ccc(OC)cc1 (stereo not drawn)	0	3	14	-13	-2	-4
CO[C@@H]1CN(C)C(=O)c2ccc(NC(=O)C3CC3)cc2OC[C@@H](C)N(C(=O)c2cccnc2)C[C@@H]1C	4	1	/	-6	-10	5
C[C@@H]1CN([C@@H](C)CO)C(=O)c2cc(NC(=O)Nc3ccc(F)cc3)ccc2O[C@@H](C)CCCCO[C@@H]1CN(C)CC1CCCCC1	-4	0	/	3	2	-13
CCN(C)C1CN(Cc2cn(Cc3ccc(F)cc3)nn2)S(=O)(=O)C1 (stereo not drawn)	-6	/	/	-12	46*	9
Cc1cccc(S(=O)(=O)N2CC[C@@H]3[C@@H](CO)N(C)c4ccc(-c5ccccc5F)cc4[C@@H]32)c1	-3	-11	/	-10	35*	9
C[C@H](CO)N1C[C@H](C)[C@H](CN(C)C(=O)Nc2ccccc2F)Oc2cc(-c3ccc(F)cc3)ccc2S1(=O)=O	-2	-1	/	-16	26*	-10
COc1ccccc1/C=C/C=O	-3	-6	/	4	25*	/
COC(=O)C1=C(C)NC(c2c(O)ccc3ccccc23)C(C(=O)OC)=C1C (stereo not drawn)	/	/	-7	/	/	53*
COC(=O)C1=CO[C@@H](O[C@@H]2O[C@H](CO)[C@@H](O)[C@H](O)[C@H]2O)C2C(CO)=CCC12 (stereo partly drawn)	-2	2	2	-8	-9	12
CC(C)NC(=O)Nc1ccc2c(c1)CC(=O)N([C@@H](C)CO)C[C@@H](C)[C@H](CN(C)Cc1ccc(-c3ccccc3)cc1)O2	7	-6	/	12	30*	-27
Nc1c(C(=O)N/N=C/c2ccc([N+](=O)[O-])cc2)cnn1-c1ccccc1	-1	3	12	5	46*	13
